Tgondii IFNg = T. gondii growth inhibition under IFN-gamma. Toxoplasma gondii growth in IFN-gamma-treated host cells; active compounds read low. activity change, negative = inhibition, % (concentration not given with the values). 69,000 compounds, 3.8% hits. AID 1259416; in the data active means activity change below about -70%, passing the limit was not always enough;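 further: host cells are HeLa cells infected with Toxoplasma gondii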
The depositor's hits bear a star; ! = repeats disagree. The entries come from a sample that favours hits as a whole.

SMILES	Tgondii IFNg
c1ccc(-c2ccc3nc(C4CCN(CC5CC5)CC4)nn3c2)cc1	-9
Cc1ccc(S(=O)(=O)c2ncsc2SCc2ccc(Cl)cc2Cl)cc1	-94*
COc1ccc(S(=O)(=O)Nc2ccc3c(c2)C(=O)N([C@@H](C)CO)C[C@H](C)[C@@H](CN(C)Cc2ccc(C(F)(F)F)cc2)OCCCC[C@@H](C)O3)cc1	-86*
C[C@@H]1CN([C@@H](C)CO)C(=O)c2cc(NS(=O)(=O)c3ccc(Cl)cc3)ccc2O[C@@H](C)CCCCO[C@@H]1CN(C)Cc1ccncc1	-113*
COc1cccc(-n2c(=O)c(C(=O)NC3CCCC3)c(O)c3cccnc32)c1	15
CC(C)(C)c1ccc2c(c1)OCCOCCOCCOCCO2	-21
CCCCCCCCNC(C)C(O)c1ccc(SC(C)C)cc1 (configuration not stated)	-78*!
COc1ccccc1C(=O)N1CCc2c([nH]c3ccccc23)C1c1ccc(Cl)cc1 (configuration not stated)	31
CS(=O)(=O)CC(=O)NC1CCCCC1	40
Cc1ccccc1-c1ccc(C2[C@@H]3CN(Cc4cocn4)C[C@H]2N3)cc1 (some centres not stated)	29
COc1cc2c(N3CCN(C(=O)Nc4ccc(OC(C)C)cc4)CC3)ncnc2cc1OCCCN1CCCCC1	-17
CC(C)C(NC(=O)c1nn(C)c2c1CCCC2)c1nnc2n1CCNCC2 (configuration not stated)	-6
N#Cc1cnc(SCc2cc(=O)[nH]c3ccccc23)nc1N	-101*
CCC(=O)N1[C@@H](CO)[C@@H](c2ccccc2)C12CN(C(=O)c1ccc3c(c1)OCO3)C2	-6
CN(Cc1ncc[nH]1)C(=O)COc1ccc2c(c1)OCO2	-5
CC(=O)NCC(=O)N1CCC2(CC(=O)N(c3ccc4c(c3)OCO4)C2)C1 (configuration not stated)	98
C[C@@H]1CCCCO[C@@H](CN(C)Cc2ccc(Cl)c(Cl)c2)[C@@H](C)CN([C@H](C)CO)C(=O)c2cc(NS(=O)(=O)c3cccs3)ccc2O1	-45
CO[C@H]1CN(C)C(=O)c2cc(NC(=O)c3ccc(Oc4ccccc4)cc3)ccc2OC[C@H](C)NC[C@H]1C	-98*
N#Cc1ccc(-c2ccc([C@@H]3[C@@H]4CN(S(=O)(=O)Cc5ccccc5)C[C@H]3N4)cc2)cc1	-71*
O=C(O)c1cc(Br)cc(S(=O)(=O)N2CCSCC2)c1	7
Cc1cccc(C(=O)NCCc2csc(-c3cccc(F)c3)n2)c1	-75*
COc1ccc(S(=O)(=O)N2CCC(c3n[nH]c(=O)cc3-c3cc(C)no3)CC2)cc1	-21
COc1cc(NC(=O)Nc2ccc(-c3nc(-c4ccc(C)cc4)co3)cc2)cc(OC)c1OC	-39
CCS(=O)(=O)N1CCC2(CC1)CC(OC)CO2 (configuration not stated)	-85*
CC(C)NC(=O)c1ccc2ncnc(N3CCCCC3)c2c1	-10
SMILES	Tgondii IFNg
COCCN1C(=O)N(Cc2ccccc2)C2(CCN(Cc3cccn3-c3nccs3)CC2)C1=O	13
CC(C)NC(=O)N1[C@@H](CO)[C@@H]2c3ccccc3NC[C@@H]21	-3
Cc1ccc(S(=O)(=O)N2CCC(C(=O)NCCc3csc(-c4ccccc4)n3)CC2)c(C)c1	2
CCN(C[C@H]1[C@H](c2ccc(C3=CCCCC3)cc2)[C@H](CO)N1CC1CC1)C(C)=O	-26
Cc1nn(Cc2ccccc2)c(C)c1CC(=O)NCCc1nc2ccc(Cl)cc2[nH]1	27
Cc1c(S(=O)(=O)N2CCN(c3nsc4ccccc34)CC2)cnn1C(F)F	15
Cc1nc(C)c(CC(=O)N[C@H]2CCC[C@H]2Cc2ccc(F)cc2)c(=O)[nH]1	-2
COCc1ncn2c1CN(S(=O)(=O)c1ccc(F)cc1)CC2	-18
COc1ccc(C(=O)Nc2ccc(-c3nc(-c4ccccc4)co3)cc2)cc1OC	8
CCOc1ccccc1-c1nc(CN(c2ccccc2OCC)S(=O)(=O)c2ccccc2)c(C)o1	-54
CC(NC(=O)c1n[nH]c2c1CCCCCC2)C1CC2CCC1C2 (configuration not stated)	-67
CN1CCCC1CCn1cnc(-c2ccccc2)c1-c1ccccc1C(=O)O (configuration not stated)	-4
COc1ccc(-c2nnc3n2C2(CCCCC2)Cc2ccccc2-3)cc1	-38
CN(Cc1ccccn1)C(=O)c1n[nH]c2c1CN(Cc1ccco1)C2	23
C/C=C/c1ccc([C@@H]2[C@H](CO)N(CC3CC3)C23CN(C(=O)c2ccc4c(c2)OCO4)C3)cc1	58
O=C(O)c1ccc(OCc2ccccc2)cc1	-3
Clc1ccc(-c2nnnn2-c2cnccn2)cc1	91
COc1ccc(C(=O)N2C[C@@H]3[C@H](c4ccccc42)[C@H](CO)N3C(=O)NC(C)C)cc1	-2
CN(C)CCO[C@H]1CN(C(=O)NCc2ccccc2)[C@H]2COC[C@@H]12	-1
Cc1ccccc1-c1cc(N2CCN(C)CC2)ncc1N(C)C(=O)C(C)(C)c1cc(C(F)(F)F)cc(C(F)(F)F)c1	-73*
c1ccc(NCc2cnc3n2CCN(Cc2ccco2)CC3)nc1	13
O=C(NCc1ccc(F)cc1F)c1cc(-c2cnc(N3CCCC3)nc2)cn1CC1CC1	-103*
CCn1c(=O)[nH]c2cc(Cl)c(Cl)cc21	-84*!
CCOC(=O)c1noc2nc(C)n(Cc3nc(-c4ccccc4OCC)oc3C)c(=O)c12	-9
CC1Oc2ccc(NC(=O)C(C)(C)NS(=O)(=O)c3cccs3)cc2NC1=O (configuration not stated)	-2
CC(C)[C@H](O)C(=O)N[C@@H](C)C(=O)N[C@H]1C(=O)N(C)CCc2ccccc21	-6
CCc1ccccc1NC(=O)N1CCc2nc(-c3ccc(OC)c(OC)c3)sc2C1	46

Screens from PubChem BioAssay.
